Our source for the outcome and activity, negative = inhibition values is PubChem BioAssay (Tox21).

Structures are written as SMILES. Results filed as inconclusive are left out. Unmarked numbers belong to inactive results. The source made the active and inactive calls. The call rests on the fitted dose curve; in most records, active means well fitted inhibition curve with a large enough effect in the repeat runs; inconclusive means weak or mixed curves; inactive means no such curve, though single readings can be large or run the other way.
On the % scale 0 is the no-effect control and ±100 the full control effect.

Sequence of Androgen receptor (Homo sapiens) (P10275 whole entry, looked up): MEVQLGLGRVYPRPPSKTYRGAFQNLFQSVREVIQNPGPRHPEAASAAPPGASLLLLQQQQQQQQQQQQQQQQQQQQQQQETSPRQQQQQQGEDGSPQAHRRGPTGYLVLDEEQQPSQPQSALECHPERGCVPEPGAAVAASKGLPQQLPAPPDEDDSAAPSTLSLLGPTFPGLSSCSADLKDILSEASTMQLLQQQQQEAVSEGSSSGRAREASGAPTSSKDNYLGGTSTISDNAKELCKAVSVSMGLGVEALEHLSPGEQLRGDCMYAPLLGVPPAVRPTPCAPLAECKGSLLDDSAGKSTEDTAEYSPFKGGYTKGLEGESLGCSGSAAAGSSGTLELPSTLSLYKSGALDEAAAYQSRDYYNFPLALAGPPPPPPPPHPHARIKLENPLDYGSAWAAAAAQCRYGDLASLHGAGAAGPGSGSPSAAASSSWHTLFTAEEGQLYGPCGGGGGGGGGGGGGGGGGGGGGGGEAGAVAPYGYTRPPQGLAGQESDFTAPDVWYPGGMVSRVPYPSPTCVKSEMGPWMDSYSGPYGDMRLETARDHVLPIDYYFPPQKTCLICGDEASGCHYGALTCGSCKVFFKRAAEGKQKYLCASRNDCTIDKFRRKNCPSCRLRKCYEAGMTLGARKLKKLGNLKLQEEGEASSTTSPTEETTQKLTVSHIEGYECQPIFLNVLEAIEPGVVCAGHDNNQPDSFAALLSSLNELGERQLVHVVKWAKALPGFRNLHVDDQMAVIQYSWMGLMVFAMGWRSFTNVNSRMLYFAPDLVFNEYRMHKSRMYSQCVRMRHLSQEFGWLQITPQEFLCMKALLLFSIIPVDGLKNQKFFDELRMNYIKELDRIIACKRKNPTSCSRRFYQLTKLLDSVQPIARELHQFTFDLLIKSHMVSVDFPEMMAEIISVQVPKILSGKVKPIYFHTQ

In this experiment the target is Androgen receptor (Homo sapiens) (UniProt P10275). As to the kind of experiment: qHTS assay to identify small molecule antagonists of the androgen receptor (AR) signaling pathway using the MDA cell line in the presence of 0.5 nM R1881 (AID 1259243). Further: nearly all actives have a fitted effect of over 50% in size. The conditions noted are these: MDA-kb2 MMTV-luciferase, R1881 0.5 nM, 16 h; series mostly up to 42.5 µM. From the text:
U.S. Tox21 Program National Center for Advancing Translational Sciences [NCATS] NIH Chemical Genomics Center [NCGC] U.S. Environmental Protection Agency [EPA] National Institutes of Environmental Health Sciences [NIEHS] National Toxicology Program [NTP] U.S. Food and Drug Administration [FDA] Tox21 Assay Overview: Androgen receptor (AR) is an important member of the nuclear receptor family. Its signaling plays a critical role in AR-dependent prostate cancer and other androgen related diseases. Considerable attention has been given in the past decades to develop methods to study and screen for the environmental chemicals that have the potential to interfere with metabolic homeostasis, reproduction, developmental and behavioral functions. Therefore AR binding assay for screening androgen antagonists can be used to identify potential endocrine disruptors. MDA-kb2 cells (from ATCC, deposited by Wilson et al.) were used to screen for AR inhibitors against Tox21 compound libraries. These cells are human breast carcinoma cells that were stably transfected with a luciferase reporter gene under control of the MMTV promoter that contains response elements for both androgen receptor (AR) and glucocorticoid receptor (GR). The current screening for identification of AR inhibitors against Tox21 libraries used lower concentration (0.5 nM) of R1881 as a stimulator.
Tox21 Assay Protocol Summary: MDA-kb2 cells (cells cultured without CO2) were dispensed at 3,000 cells/well in 4 uL of culture medium into white wall/solid-bottom 1536-well plates (Corning Life Sciences, Corning, NY) using a Multidrop Combi (ThermoFisher Scientific, Waltham, MA) dispenser. After the assay plates were incubated at a 37C and 0% CO2 for 5 hr, 23 nL of compounds dissolved in DMSO, positive controls or DMSO only was transferred to the assay plate by a Pintool station (Kalypsys, San Diego, CA). The transfer of compounds was followed by the addition of 1 uL of 0.5 nM (final concentration) agonist (R1881)/culture medium using a Flying Reagent Dispenser (FRD, Aurora Discovery, San Diego, CA). The plates were incubated at 37C and 0% CO2 for 16 hr. For luciferase reporter gene assay, 4 uL of ONE-Glo reagent (Promega Corporation, Madison, WI) was added to each well using the FRD and after 30 min incubation at room temperature luminescence intensity was measured using ViewLux plate reader (PerkinElmer, Shelton, CT).
With `CNC(=O)NC`, the outcome was inactive.

Consider `Nc1cc(C(=O)O)ccc1Cl`, for which the result was inactive.

On to `C=CCOCC(O)CCl` (centres undefined), for which the result was inactive.

On to `Cc1nc2n(c(=O)c1CCN1CCC(C(=O)c3ccc(F)cc3)CC1)CCS2`, for which the outcome was inactive.

With `CCN(CC)C(=O)C1CN2CCc3cc(OC)c(OC)cc3C2CC1OC(C)=O` (centres undefined), the outcome was inactive.

`CC(=O)OC(C(=O)c1ccccc1)c1ccccc1` (centres undefined): the result was inactive.

Regarding `CCC(C)(C)C1CCC(=O)CC1`, the outcome was inactive.

Regarding `O=C(O)c1ccc(OCCN2CCCCC2)cc1`, the outcome was inactive.

Consider `CCCCC[Si](OCC)(OCC)OCC`, for which the result was inactive.

Take `Nc1ccnc(=O)[nH]1`: the outcome was inactive.

For `CC(=O)OC[C@H]1O[C@@H](OC(C)=O)[C@H](OC(C)=O)[C@@H]1OC(C)=O`, the outcome was inactive.

In the case of `Cc1ncc([N+](=O)[O-])n1CC(O)CCl` (centres undefined), the result was inactive.

As for `NCCc1ccn[nH]1`, the result was inactive.

With `CCCCCCCCCCCCCC(=O)OC`, the result was inactive.

For `O=C(CN1CCN(Cc2ccc3c(c2)OCO3)CC1)N1c2ccccc2Sc2ccccc21`, the result was inactive.

In the case of `COc1cccc2sc(N)nc12`, the result was inactive.

For the compound `O=C1OC(=O)c2cc(Oc3ccc4c(c3)C(=O)OC4=O)ccc21`, the result was inactive.

Regarding `COc1ccc(/C=N/NC(=O)c2ccncc2)cc1OC`, the outcome was inactive.

For the compound `Nc1ccc(S(=O)(=O)Nc2ccccn2)cc1`, the outcome was inactive.

Turning to `CCCCC(CC)CNC(=O)CC(C)OC(=O)CCC(=O)O` (centres undefined), the result was inactive.

For `O=c1[nH]c(=O)c2ccccc2o1`, the outcome was inactive.

Turning to `O=C(O)c1ccccc1C(=O)OCc1ccccc1`, the result was inactive.

Consider `Cn1c(=O)c2c(ncn2CC2OCCO2)n(C)c1=O`, for which the outcome was inactive.

On to `CCCCCCCCCCC`, for which the result was inactive.

As for `COC(OC)C(C)c1ccccc1` (centres undefined), the outcome was inactive.

As to `CCCOCCOCCOCCO`, the outcome was inactive.

Turning to `CCCCCCCCCCCCCCCCCCN(C)C`, the outcome was inactive.

On to `OC(CCN1CCCCC1)(c1ccccc1)c1ccccc1`, for which the result was inactive.

Take `O=CN1CCOCC1`: the outcome was inactive.

Regarding `CN[C@@H]1[C@H](O)[C@H](NC)[C@H]2O[C@@]3(O)C(=O)C[C@@H](C)O[C@H]3O[C@@H]2[C@H]1O`, the outcome was inactive.

As for `CC(=O)N1CCN(c2ccc(O)cc2)CC1`, the outcome was inactive.

Regarding `O=C(O)c1ccccc1C(=O)Nc1ccc(S(=O)(=O)Nc2nccs2)cc1`, the result was inactive.

On to `CCNC(=O)/C=C/c1cccc(Br)c1`, for which the outcome was inactive.

Consider `CCCCCCCCCCCCCCCCI`, for which the outcome was inactive.

In the case of `CC(C)COC(=O)COc1ccc(Cl)cc1Cl`, the outcome was inactive.

Turning to `COc1cc([N+](=O)[O-])ccc1N`, the result was inactive.

Turning to `C=CCCCCCCCCCCC`, the activity, negative = inhibition was 5.11% [at 8.39 µM].

`O=S(=O)(O)SSS(=O)(=O)O`: the result was inactive.

Consider `COCC(=O)Nc1c(I)c(C(=O)NCC(O)CO)c(I)c(C(=O)N(C)CC(O)CO)c1I` (centres undefined), for which the outcome was inactive.
